# Data published in PubChem BioAssay.
# “And” between values parts separate entries of the source, which are not always exact repeats. Equal values may be shown once. Inconclusive results are not listed. The source made the active and inactive calls.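 Rule for the calls, unless noted: active = compounds whose cell count with miR-34 switched on is under 0.7 times the count with it off; inactive = the rest.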
# What was measured:
# [1] = Wnt pathway potentiators raising nuclear beta-catenin – imaging, WNT3A-conditioned medium, mouse C2C12, NPC library, primary screen (AID 1117326; in the data active = nuclear beta-catenin stimulation mostly above about 4.2%, no sharp cut-off; inactive = mostly below about 10%; note: reference of the scale not given here); conditions: stronger effect = higher value
# [2] = stimulators of insulin release from INS-1E, primary screen, cell-based, 5 mM glucose, NPC library (AID 1117329;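 active = compound raises insulin release from rat beta cells at 5 mM glucose, no numeric limit stated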; note: reference of the scale not given here); conditions: rat INS-1E insulin secretion, at 10 µM, stronger effect = higher value
# [3] = growth inhibition of GSK3B-pretreated HCT116 cells – cell-based, CellTiter-Glo, 0.2 to 20 µM (AID 1117336;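 active = compounds lowering colon cancer cell viability after pretreatment blocking the GSK3B kinase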); conditions: HCT116 viability after GSK3B inhibitor, at 20 µM, stronger effect = higher value
# [4] = inhibition of endothelial tube formation, primary screen, imaging, VEGF stimulated, CD31 staining, tube area, NPC library (AID 1117340;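 active = compound that reduces growth-factor-driven endothelial tube area in a mixed cell culture, no cutoff stated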); conditions: VEGF-stimulated ADSC/ECFC co-culture, at 10 µM, stronger effect = higher value
# [5] = GLP1 release stimulators, primary, NCI-H716, NPC library (AID 1117341;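 active = compound raises GLP1 secretion from the human gut endocrine cells, with no numeric limit stated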; note: reference of the scale not given here); conditions: NCI-H716 cells, at 10 µM, stronger effect = higher value
# [6] = HCT116 colon cancer cell growth inhibition, primary screen, CellTiter-Glo luminescence, NPC library (AID 1117342;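 active = compounds that lower survival of HCT116 colon cancer cells in the luminescence readout, no numeric limit stated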); conditions: at 20 µM (top of the series)
# [7] = reduced SW480 viability measured with CellTiter-Glo, NPC library, primary (AID 1117343;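 active = compounds that lower viability of the colon cancer cells in the luminescence readout, with no numeric limit stated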); conditions: CellTiter-Glo luminescence; at 20 µM (top of the series) unless noted
# [8] = NPC library primary testing for decreased DLD-1 cell viability via CellTiter-Glo (AID 1117346;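 active = compounds that lower survival of DLD-1 colon cancer cells in the luminescence readout, no cutoff given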); conditions: DLD-1 viability, CellTiter-Glo luminescence; at 20 µM (top of the series)
# [9] = viability loss in pontine glioma line – cell-based, SU-DIPG-XVII, MIPE5.0, CellTiter-Glo, qHTS, dose response (AID 1347060; cut-off not given, nearly all actives have AC50 up to about 26 µM;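 for AC50: cells exposed to compound for 48 hours before viability readout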); conditions: CellTiter-Glo ATP luminescence
# [10] = viability loss in pontine glioma line – cell-based, SU-DIPG-XIII, MIPE4.0, CellTiter-Glo, qHTS, dose response (AID 1347061; cut-off not given, nearly all actives have AC50 up to about 37 µM;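 note: cells exposed to compound for 48 hours before readout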); conditions: CellTiter-Glo ATP luminescence
# [11] = viability loss in pontine glioma line – cell-based, JHH-DIPG-1, MIPE4.0, CellTiter-Glo, qHTS, dose response (AID 1347062; cut-off not given, nearly all actives have AC50 up to about 27 µM;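 for AC50: cells exposed to compound for two days before readout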); conditions: JHH-DIPG-1 viability, CellTiter-Glo ATP luminescence
# [12] = growth inhibition of DIPG cells – cell-based, MIPE5.0 library, qHTS (AID 1347068; cut-off not given, nearly all actives have IC50 up to about 30 µM); conditions: SU-DIPG-XXV viability
# [13] = viability loss with induced miR-34 in A549 – imaging, A549 dox-inducible miR-34, nuclei and caspase counts, primary screen (AID 1347080); conditions: A549 miR-34 inducible, Hoechst nuclei count, 48 h
# [14] = galactose survival enhancers in mitochondrial complex I cybrids – cell-based, galactose medium, ATP luminescence, primary screen (AID 1645843;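 active = z-score of at least 1.8 in each of two replicates, scored against plate mean and spread of sample wells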;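 note: positive z means more ATP and so rescue of galactose-driven cybrid death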); conditions: complex I mutant cybrid cells, 72 h, stronger effect = higher value
# [15] = P. berghei load reduction in hepatocytes – cell-based, HepG2, luciferase luminescence, HepG2 viability, primary screen (AID 624349; in the data active = parasite load remaining mostly below about 12%, no sharp cut-off; inactive = mostly above about 10%;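 note: 100% = mean of DMSO negative control wells on the same plate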); conditions: P. berghei liver stage in HepG2, luciferase luminescence, concentration not given here; parasite load remaining: stronger effect = lower value; viability: measured here: HepG2 viability without parasites
# [16] = MELAS cybrid and Rieske KO viability enhancers – cell-based, MELAS cybrids, Rieske KO mouse fibroblasts, CellTiter-Glo, primary screen (AID 1508586;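 active = mean z-score across replicates of 1.96 or higher in either the MELAS or the Rieske mutant cell line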;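 note: z relative to plate mean and SD of compound and empty wells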); conditions: low glucose
# [17] = tested on: Aerobactin synthetase IucA (Klebsiella pneumoniae); experiment: inhibition of K. pneumoniae IucA enzyme – biochemical, Tocris library, absorbance (AID 1345561; call rule not given here;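 note: 100% = enzyme without compound and 0% = no enzyme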); conditions: purified IucA enzyme assay, absorbance (OD) read-out; stronger effect = lower value;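 tested at 8 µM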
# [18] = stronger effect = lower value, cell number ratio, induced over uninduced
# [19] = measured here: relative caspase fold change +Dox/-Dox
# [20] = measured here: total cells with miR-34 induction, stronger effect = lower value
# [21] = measured here: total cells without miR-34 induction
# [22] = MELAS cybrid survival, CellTiter-Glo 48 h, stronger effect = higher value
# [23] = Rieske KO mouse fibroblast survival, CellTiter-Glo 72 h
compound,measurement,setting,value
Cc1[nH]c(=O)c(C#N)cc1-c1ccc2nccn2c1,nuclear beta-catenin stimulation,[1]; at 10 µM,-1.8% (inactive)
same,nuclear beta-catenin stimulation,"[1]; stimulation, at 2 µM",-0.5%
same,insulin secretion stimulation,[2],3% (inactive)
same,viability decrease,[3],-9.8% (inactive)
same,tube area decrease,[4],-3.8% (inactive)
same,GLP1 secretion stimulation,[5],-0.6% (inactive)
same,inhibition of viability,[6],-1.6% (inactive)
same,viability decrease (inhibition),[7],0.1% (inactive)
same,viability decrease (inhibition),[8],-7.8% (inactive)
same,outcome,[9],inactive
same,outcome,[10],inactive
same,outcome,[11],inactive
same,outcome,[12],inactive
same,fold change,[13]; [18],0.996 (inactive)
same,fold change,[13]; [19],0.805
same,cell count,[13]; [20],9250
same,cell count,[13]; [21],9290
same,z-score,[14],0.905 (inactive)
NS(=O)(=O)c1cc(Cl)c(Cl)c(S(N)(=O)=O)c1,parasite load remaining,[15],89.1% (inactive)
same,viability,[15],104%
same,nuclear beta-catenin stimulation,[1]; at 10 µM,-1.4% (inactive)
same,nuclear beta-catenin stimulation,"[1]; stimulation, at 2 µM",0.4%
same,insulin secretion stimulation,[2],3.3% (inactive)
same,viability decrease,[3],1% (inactive)
same,tube area decrease,[4],-7.2% (inactive)
same,GLP1 secretion stimulation,[5],0.3% (inactive)
same,inhibition of viability,[6],6.4% (inactive)
same,viability decrease (inhibition),[7],6.1% (inactive)
same,viability decrease (inhibition),[8],-8.2% (inactive)
same,AC50,[9],26.3 µM (active)
same,outcome,[10],inactive
same,outcome,[11],inactive
same,outcome,[12],inactive
same,fold change,[13]; [18],0.878 (inactive) and 0.937 (inactive)
same,fold change,[13]; [19],1.4 and 0.793
same,cell count,[13]; [20],8460 and 8780
same,cell count,[13]; [21],9640 and 9360
same,z-score,[16]; [22],-0.199 (inactive) and -0.0719 (inactive)
same,z-score,[16]; [23],0.943 and -0.845
CCOC(=O)[C@H](CCc1ccccc1)N[C@H]1CS[C@H](c2cccs2)CN(CC(=O)O)C1=O,nuclear beta-catenin stimulation,[1]; at 10 µM,0.9% (inactive)
same,nuclear beta-catenin stimulation,"[1]; stimulation, at 2 µM",-0.9%
same,insulin secretion stimulation,[2],2% (inactive)
same,viability decrease,[3],-8.8% (inactive)
same,tube area decrease,[4],-13.9% (inactive)
same,GLP1 secretion stimulation,[5],4.1% (inactive)
same,inhibition of viability,[6],-4.6% (inactive)
same,viability decrease (inhibition),[7],-29% (inactive)
same,viability decrease (inhibition),[8],2.5% (inactive)
same,outcome,[9],inactive
same,AC50,[10],14.8 µM (active)
same,AC50,[11],0.59 µM (active)
same,outcome,[12],inactive
O=C(O)Cc1ccc(OCCNC[C@H](O)c2ccccc2)cc1,nuclear beta-catenin stimulation,[1]; at 10 µM,23.3% (inactive)
same,nuclear beta-catenin stimulation,"[1]; stimulation, at 2 µM",-5%
same,insulin secretion stimulation,[2],0.6% (inactive)
same,viability decrease,[3],-5.3% (inactive)
same,tube area decrease,[4],-9.4% (inactive)
same,GLP1 secretion stimulation,[5],-0.5% (inactive)
same,inhibition of viability,[6],-1.1% (inactive)
same,viability decrease (inhibition),[7],8.4% (inactive)
same,viability decrease (inhibition),[8],19.5% (inactive)
same,remaining activity,[17],103% (inactive)
same,fold change,[13]; [18],0.89 (inactive)
same,fold change,[13]; [19],2.1
same,cell count,[13]; [20],8910
same,cell count,[13]; [21],10000
same,z-score,[14],0.015 (inactive)
COc1cc2c(cc1OC)[C@@H]1CC(=O)[C@@H](CC(C)C)CN1CC2,nuclear beta-catenin stimulation,[1]; at 10 µM,0.6% (inactive)
same,nuclear beta-catenin stimulation,"[1]; stimulation, at 2 µM",0.1%
same,insulin secretion stimulation,[2],-1.9% (inactive)
same,viability decrease,[3],-9.4% (inactive)
same,tube area decrease,[4],-10% (inactive)
same,GLP1 secretion stimulation,[5],-2.7% (inactive)
same,inhibition of viability,[6],21.4% (inactive)
same,viability decrease (inhibition),[7],2.6% (inactive)
same,viability decrease (inhibition),[8],5.2% (inactive)
same,remaining activity,[17],81.5% (inactive)
same,fold change,[13]; [18],0.993 (inactive)
same,fold change,[13]; [19],1.02
same,cell count,[13]; [20],8740
same,cell count,[13]; [21],8800
same,z-score,[14],0.105 (inactive)
CCN[C@H]1C[C@H](C)S(=O)(=O)c2sc(S(N)(=O)=O)cc21,parasite load remaining,[15],70.8% (inactive) and 54% (inactive)
same,viability,[15],73% and 119%
same,nuclear beta-catenin stimulation,[1]; at 10 µM,0.6% (inactive)
same,nuclear beta-catenin stimulation,"[1]; stimulation, at 2 µM",1.7%
same,insulin secretion stimulation,[2],2.65% (inactive)
same,viability decrease,[3],10.3% (inactive)
same,tube area decrease,[4],-2.8% (inactive)
same,GLP1 secretion stimulation,[5],2.1% (inactive)
same,inhibition of viability,[6],4.1% (inactive)
same,viability decrease (inhibition),[7],-12.1% (inactive)
same,viability decrease (inhibition),[8],3.2% (inactive)
same,outcome,[9],inactive
same,outcome,[10],inactive
same,outcome,[11],inactive
same,outcome,[12],inactive
same,fold change,[13]; [18],0.888 (inactive) and 0.89 (inactive)
same,fold change,[13]; [19],0.692 and 0.631
same,cell count,[13]; [20],8830 and 9540
same,cell count,[13]; [21],9940 and 10700
same,z-score,[16]; [22],-0.0417 (inactive) and -1.04 (inactive)
same,z-score,[16]; [23],-0.635 and -0.666
same,z-score,[14],0.255 (inactive)
CC1(COc2ccc(CC3SC(=O)NC3=O)cc2)CCCCC1 (stereo unspecified),nuclear beta-catenin stimulation,[1]; at 10 µM,2.4% (inactive)
same,nuclear beta-catenin stimulation,"[1]; stimulation, at 2 µM",1.5%
same,insulin secretion stimulation,[2],1.9% (inactive)
same,viability decrease,[3],99% (active)
same,tube area decrease,[4],14% (inactive)
same,GLP1 secretion stimulation,[5],6.6% (inactive)
same,inhibition of viability,[6],101% (active)
same,viability decrease (inhibition),[7],146% (active)
same,viability decrease (inhibition),[8],105% (active)
same,remaining activity,[17],110% (inactive)
same,fold change,[13]; [18],0.913 (inactive) and 1.03 (inactive) and 0.948 (inactive)
same,fold change,[13]; [19],1.87 and 1.11 and 0.669
same,cell count,[13]; [20],5590 and 5930 and 7780
same,cell count,[13]; [21],6130 and 5780 and 8200
same,z-score,[14],-0.49 (inactive)
Nc1ccn(C[C@@H](CO)OCP(=O)(O)O)c(=O)n1,nuclear beta-catenin stimulation,[1]; at 10 µM,1.2% (inactive)
same,nuclear beta-catenin stimulation,"[1]; stimulation, at 2 µM",0.4%
same,insulin secretion stimulation,[2],1.05% (inactive)
same,viability decrease,[3],22.7% (inactive)
same,tube area decrease,[4],-2.6% (inactive)
same,GLP1 secretion stimulation,[5],0.9% (inactive)
same,inhibition of viability,[6],14.9% (inactive)
same,viability decrease (inhibition),[7],109% (active)
same,viability decrease (inhibition),[8],2.8% (inactive)
same,outcome,[9],inactive
same,outcome,[10],inactive
same,outcome,[11],inactive
same,outcome,[12],inactive
C=CCn1c(=O)n([C@@H]2O[C@H](CO)[C@@H](O)[C@H]2O)c2nc(N)[nH]c(=O)c21,nuclear beta-catenin stimulation,[1]; at 10 µM,0.1% (inactive)
same,nuclear beta-catenin stimulation,"[1]; stimulation, at 2 µM",2.4%
same,insulin secretion stimulation,[2],-0.5% (inactive)
same,viability decrease,[3],-3.9% (inactive)
same,tube area decrease,[4],12.2% (inactive)
same,GLP1 secretion stimulation,[5],0.6% (inactive)
same,inhibition of viability,[6],2.2% (inactive)
same,viability decrease (inhibition),[7],-8.4% (inactive)
same,viability decrease (inhibition),[8],1% (inactive)
same,remaining activity,[17],101% (inactive)
same,fold change,[13]; [18],0.961 (inactive)
same,fold change,[13]; [19],1.57
same,cell count,[13]; [20],9010
same,cell count,[13]; [21],9380
same,z-score,[14],0.185 (inactive)
CC(C)OC(=O)C(C(=O)OC(C)C)=C1SC=CS1,nuclear beta-catenin stimulation,[1]; at 10 µM,1.3% (inactive)
same,nuclear beta-catenin stimulation,"[1]; stimulation, at 2 µM",0.1%
same,insulin secretion stimulation,[2],0.3% (inactive)
same,viability decrease,[3],3.95% (inactive)
same,tube area decrease,[4],4.8% (inactive)
same,GLP1 secretion stimulation,[5],3.5% (inactive)
same,inhibition of viability,[6],-0.1% (inactive)
same,viability decrease (inhibition),[7],6.3% (inactive)
same,viability decrease (inhibition),[8],8.2% (inactive)
same,outcome,[9],inactive
same,outcome,[10],inactive
same,outcome,[11],inactive
same,outcome,[12],inactive
same,fold change,[13]; [18],0.9 (inactive)
same,fold change,[13]; [19],0.974
same,cell count,[13]; [20],7660
same,cell count,[13]; [21],8520
same,z-score,[16]; [22],-0.382 (inactive)
same,z-score,[16]; [23],0.382
